The nature of assay [1]: small molecules captured by biotinylated probe aFSTL3 – biochemical, small-molecule microarray, fluorescence 635/667, stem cell growth factor project, primary screen (AID 1064).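 Also: measures binding of the biotinylated anti-FSTL3 antibody to printed compounds.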 The settings on record: higher = more signal.
A short description of assay [2]: binders from COS7 lysate, DM2A8 probe, primary screen, torsin A project, cell lysate, small-molecule microarray, fluorescence 635/667 (AID 1065). As to conditions: higher = more signal, COS7 lysate expressing mutant human TOR1A.
A short description of assay [3]: small molecules captured by biotinylated probe aFGF2 – biochemical, small-molecule microarray, fluorescence 635/667, stem cell growth factor project, primary screen (AID 1067).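 Also: measures binding of biotinylated aFGF2 protein to printed compounds on slides; z-score merges feature fluorescence and signal-to-noise across triplicate slides.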 The settings on record: higher = more signal.
Assay [4] can be described thus: small molecules captured by biotinylated probe aFGF10 – biochemical, small-molecule microarray, fluorescence 635/667, stem cell growth factor project, primary screen (AID 1071).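 Also: score merges 667 nm spot intensity and signal to noise from triplicate slides.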 The settings on record: higher = more signal.
The target in assay [5] is Neurogenic locus notch homolog protein 2 (Homo sapiens) (UniProt Q04721). As to the kind of experiment: small molecules binding Notch2 protein – biochemical, small-molecule microarray, 635 nm fluorescence, stem cell growth factors, primary screen (AID 1073). As to conditions: higher = more signal.
The target in assay [6] is Pro-neuregulin-1, membrane-bound isoform (Homo sapiens) (UniProt Q02297). As to the kind of experiment: small molecules binding neuregulin-1 protein – biochemical, small-molecule microarray, fluorescence 635/667, psychiatric disease protein project, primary screen (AID 1075).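 Also: score combines 667 nm spot fluorescence with signal to noise.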 As to conditions: NRG1 binding, 635 nm fluorescence, higher = more signal.
Sequence of Pro-neuregulin-1, membrane-bound isoform (Homo sapiens) (Q02297 whole entry, looked up, the tested form may be a part, canonical isoform): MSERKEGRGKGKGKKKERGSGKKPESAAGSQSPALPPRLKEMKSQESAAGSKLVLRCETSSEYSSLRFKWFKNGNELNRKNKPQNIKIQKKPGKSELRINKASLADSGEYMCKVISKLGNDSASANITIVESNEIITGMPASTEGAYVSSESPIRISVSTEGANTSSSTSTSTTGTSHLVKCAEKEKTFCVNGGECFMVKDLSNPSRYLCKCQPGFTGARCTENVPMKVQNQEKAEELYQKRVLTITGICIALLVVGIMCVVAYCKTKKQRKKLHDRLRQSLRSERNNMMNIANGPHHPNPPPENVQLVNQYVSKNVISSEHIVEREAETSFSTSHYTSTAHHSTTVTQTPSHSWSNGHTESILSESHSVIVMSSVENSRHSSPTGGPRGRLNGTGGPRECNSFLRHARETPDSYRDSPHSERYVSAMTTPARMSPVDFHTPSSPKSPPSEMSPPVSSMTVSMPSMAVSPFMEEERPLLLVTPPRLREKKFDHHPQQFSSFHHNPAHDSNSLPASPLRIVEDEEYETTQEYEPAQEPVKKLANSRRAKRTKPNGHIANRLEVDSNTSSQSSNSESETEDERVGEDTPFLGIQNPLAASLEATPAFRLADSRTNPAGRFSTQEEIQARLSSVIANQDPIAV
Assay [7] has as its system Neuregulin-1 EGF-like domain. The experiment in a line: small molecules binding NRG1 EGF domain – biochemical, small-molecule microarray, 635 nm fluorescence, primary screen (AID 1081).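 Also: binding of the protein to compounds printed on small-molecule microarray slides.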 The settings on record: higher = more signal.
Assay [8] can be described thus: FRG1 expression reporter modulators in myotubes – cell-based, C2C12 myotubes, firefly/Renilla luciferase, luminescence, FRG1 inhibition for FSHD, primary screen (AID 1084). The settings on record: FRG1 promoter luciferase, higher = more signal, called active from +8 up or from −8 down.
Assay [9] is described as follows: small molecules captured by biotinylated probe aFST – biochemical, small-molecule microarray, fluorescence 635/667, stem cell growth factor project, primary screen (AID 1086).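 Also: score merges 667 nm fluorescence with signal-to-noise of each printed compound spot.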 The settings on record: higher = more signal.
The nature of assay [10]: binders of probe aHhip on microarray, primary screen, stem cell growth factor project, biochemical, small-molecule microarray, fluorescence 635/667 (AID 1087).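 Also: score merges spot fluorescence at 667nm with spot signal to noise ratio.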 As to conditions: higher = more signal.
Assay [11] concerns PRMT1 (protein arginine N-methyltransferase 1). As to the kind of experiment: small molecules binding arginine methyltransferase PRMT1 – biochemical, small-molecule microarray, 635 nm fluorescence, primary screen (AID 1088).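 Also: binding of Prmt1 protein to compounds spotted on small-molecule microarray slides.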 As to conditions: higher = more signal.
Assay [12] can be described thus: growth effects on S. cerevisiae YJM789 – YJM789 clinical isolate, OD600, 24 h, basal, primary screen (AID 1089).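 Also: growth of clinical yeast isolate S. cerevisiae YJM 789 seeded 1000 cells per well; test concentration not given here.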 As to conditions: higher = more signal, called active from +8 up or from −8 down.
A short description of assay [13]: S. pombe growth modifiers, basal conditions – strain 972, OD600, 24 h, no modulator, primary screen (AID 1090).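 Also: basal condition with compound alone and no growth modifier present; test concentration not given here.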 The settings on record: S. pombe 972 growth, higher = more signal, called active from +8 up or from −8 down.
Assay [14] in a line: budding yeast growth modifiers under rapamycin – strain BY4716, OD600, 96 h, primary screen (AID 1091). Also: test concentration not given here. The settings on record: S. cerevisiae BY4716 + rapamycin, higher = more signal, called active from +8 up or from −8 down.
The target of assay [15] is Torsin-1A-interacting protein 2 (Homo sapiens) (UniProt Q8NFQ8). The experiment in a line: small molecules binding lysate-expressed LULL1 – cell lysate, human LULL1 lysate, 635/667 nm fluorescence, primary screen (AID 1092).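 Also: probe is lysate of COS7 cells overexpressing human LULL1; score merges per-feature 667 nm fluorescence with signal-to-noise.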 The settings on record: small-molecule microarray, hLULL1 lysate binding, 635 nm fluorescence; higher = more signal.
Sequence of Torsin-1A-interacting protein 2 (Homo sapiens) (Q8NFQ8 whole entry, looked up): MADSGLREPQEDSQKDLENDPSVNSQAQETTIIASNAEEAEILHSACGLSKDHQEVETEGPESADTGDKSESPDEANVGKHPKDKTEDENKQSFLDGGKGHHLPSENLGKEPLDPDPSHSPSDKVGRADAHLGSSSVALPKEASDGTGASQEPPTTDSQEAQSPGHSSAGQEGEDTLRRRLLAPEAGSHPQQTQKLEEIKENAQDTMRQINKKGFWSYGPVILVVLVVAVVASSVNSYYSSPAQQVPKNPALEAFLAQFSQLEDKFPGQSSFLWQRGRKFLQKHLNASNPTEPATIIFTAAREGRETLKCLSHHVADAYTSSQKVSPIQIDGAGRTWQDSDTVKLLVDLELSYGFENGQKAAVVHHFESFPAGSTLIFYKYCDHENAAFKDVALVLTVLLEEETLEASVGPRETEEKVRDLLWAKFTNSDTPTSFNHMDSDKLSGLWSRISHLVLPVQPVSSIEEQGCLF
A short description of assay [16]: optical density change of DRC41 E. coli – strain DRC41, OD650, 24 h, E. coli filamentation project, primary screen (AID 1093).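 Also: MC1000 strain lacking acrAB efflux and sulA so SOS filamentation is blocked; test concentration not given here.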 As to conditions: E. coli DRC41 growth, higher = more signal, called active from +8 up or from −8 down.
The nature of assay [17]: probe aLefty2 binding to arrayed compounds – biochemical, biotinylated probe, 635/667 nm fluorescence, primary screen (AID 1094).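 Also: score merges spot fluorescence near 667 nm with spot signal-to-noise ratio.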 As to conditions: small-molecule microarray, higher = more signal.
Assay [18] relates to Noggin (protein binding on small-molecule microarray). The experiment in a line: small molecules binding Noggin protein – biochemical, 635/667 nm fluorescence, primary screen (AID 1095).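 Also: score merges 667 nm feature fluorescence with signal to noise over triplicate slides.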 As to conditions: 635 nm fluorescence, higher = more signal.
Assay [19] deals with Neurogenic locus notch homolog protein 3 (Homo sapiens) (UniProt Q9UM47). As to the kind of experiment: small molecules binding NOTCH3 protein – biochemical, 635/667 nm fluorescence, primary screen (AID 1096). The settings on record: small-molecule microarray, 635 nm fluorescence, higher = more signal.
Sequence of Neurogenic locus notch homolog protein 3 (Homo sapiens) (Q9UM47 whole entry, looked up): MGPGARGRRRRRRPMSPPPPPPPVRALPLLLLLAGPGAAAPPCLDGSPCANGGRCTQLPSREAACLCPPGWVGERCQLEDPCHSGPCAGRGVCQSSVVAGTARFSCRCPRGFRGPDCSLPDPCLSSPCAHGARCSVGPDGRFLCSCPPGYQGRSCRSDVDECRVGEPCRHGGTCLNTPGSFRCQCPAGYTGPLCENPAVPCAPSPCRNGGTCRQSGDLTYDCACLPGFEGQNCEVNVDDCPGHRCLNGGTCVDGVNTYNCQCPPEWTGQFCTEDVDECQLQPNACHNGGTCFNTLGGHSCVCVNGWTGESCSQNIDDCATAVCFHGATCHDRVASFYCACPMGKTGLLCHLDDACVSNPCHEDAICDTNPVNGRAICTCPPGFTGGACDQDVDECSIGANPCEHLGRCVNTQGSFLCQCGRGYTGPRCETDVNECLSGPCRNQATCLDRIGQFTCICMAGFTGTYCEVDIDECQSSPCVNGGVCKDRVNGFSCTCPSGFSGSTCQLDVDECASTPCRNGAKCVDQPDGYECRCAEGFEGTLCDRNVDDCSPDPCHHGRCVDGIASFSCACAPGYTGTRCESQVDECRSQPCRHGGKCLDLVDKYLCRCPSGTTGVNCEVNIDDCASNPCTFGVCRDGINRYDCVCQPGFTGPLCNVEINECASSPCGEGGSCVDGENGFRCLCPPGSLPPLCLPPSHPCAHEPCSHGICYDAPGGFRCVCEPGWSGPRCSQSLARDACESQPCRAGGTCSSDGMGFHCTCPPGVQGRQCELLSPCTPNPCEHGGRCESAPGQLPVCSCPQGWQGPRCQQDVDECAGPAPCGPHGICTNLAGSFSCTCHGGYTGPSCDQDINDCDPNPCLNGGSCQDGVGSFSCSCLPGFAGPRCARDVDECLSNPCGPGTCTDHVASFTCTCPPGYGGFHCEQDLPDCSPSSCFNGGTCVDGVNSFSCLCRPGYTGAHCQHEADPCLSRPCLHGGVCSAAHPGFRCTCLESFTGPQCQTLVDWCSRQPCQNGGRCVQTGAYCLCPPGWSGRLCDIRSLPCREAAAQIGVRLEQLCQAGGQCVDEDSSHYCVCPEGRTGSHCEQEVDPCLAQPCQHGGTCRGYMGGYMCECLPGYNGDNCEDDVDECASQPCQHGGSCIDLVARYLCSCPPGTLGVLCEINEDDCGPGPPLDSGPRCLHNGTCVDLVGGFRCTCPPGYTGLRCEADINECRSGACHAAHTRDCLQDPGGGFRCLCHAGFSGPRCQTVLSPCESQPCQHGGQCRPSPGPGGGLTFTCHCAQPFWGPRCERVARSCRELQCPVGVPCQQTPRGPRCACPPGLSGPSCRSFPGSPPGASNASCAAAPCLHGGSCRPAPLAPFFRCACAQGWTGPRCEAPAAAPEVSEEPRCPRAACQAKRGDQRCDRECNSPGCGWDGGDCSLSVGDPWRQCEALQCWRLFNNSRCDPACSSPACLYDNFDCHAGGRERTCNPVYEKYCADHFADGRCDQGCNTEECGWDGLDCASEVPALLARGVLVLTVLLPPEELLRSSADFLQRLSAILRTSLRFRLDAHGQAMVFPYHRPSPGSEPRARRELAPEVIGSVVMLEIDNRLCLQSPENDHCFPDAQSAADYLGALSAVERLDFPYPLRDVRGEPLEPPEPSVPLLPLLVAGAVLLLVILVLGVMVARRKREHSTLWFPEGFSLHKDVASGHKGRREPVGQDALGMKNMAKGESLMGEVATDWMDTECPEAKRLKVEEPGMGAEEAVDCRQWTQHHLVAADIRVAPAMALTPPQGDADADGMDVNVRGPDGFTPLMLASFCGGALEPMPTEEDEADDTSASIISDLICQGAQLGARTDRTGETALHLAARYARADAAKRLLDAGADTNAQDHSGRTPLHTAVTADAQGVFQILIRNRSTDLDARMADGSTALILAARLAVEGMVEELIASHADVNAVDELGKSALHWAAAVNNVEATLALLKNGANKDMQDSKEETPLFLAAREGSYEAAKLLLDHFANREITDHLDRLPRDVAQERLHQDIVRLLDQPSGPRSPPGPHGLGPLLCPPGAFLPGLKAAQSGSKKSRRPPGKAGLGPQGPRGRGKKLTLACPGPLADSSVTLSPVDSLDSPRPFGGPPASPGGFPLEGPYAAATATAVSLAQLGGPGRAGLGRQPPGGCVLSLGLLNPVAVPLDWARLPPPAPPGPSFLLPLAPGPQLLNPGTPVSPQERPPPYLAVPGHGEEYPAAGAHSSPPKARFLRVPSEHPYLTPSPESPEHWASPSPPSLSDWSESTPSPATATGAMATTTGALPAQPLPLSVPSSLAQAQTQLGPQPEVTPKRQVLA
Assay [20] can be described thus: probe aEGFR binding to arrayed compounds – biochemical, biotinylated probe, 635/667 nm fluorescence, primary screen (AID 1097).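 Also: probe is a biotinylated anti-EGFR antibody binding compounds printed on slides; score combines fluorescence near 667 nm and signal to noise of each spot.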 As to conditions: small-molecule microarray, higher = more signal.

The source made the active and inactive calls.

For the compound `C=CCC(OC(C)=O)[C@@H]1[C@@H](N(Cc2cc3ccccc3o2)C(=O)c2ccc(C)cc2)c2cc(OCCCO)ccc2N1C(=O)Cc1ccc(OC)cc1` (stereo not given in full), the composite z-score was -0.18 in assay [1]; 0.0811 in assay [2]; -0.0878 in [3]; -0.0177 in [4]; 0.0335 in assay [5]; -0.433 in assay [6]. Moreover, the composite z-score is -0.0742 in assay [7]; 0.277 in assay [9]; -0.0645 in assay [10]; 0.23 in [11]; 0.692 in assay [15]; 0.0761 in [17]. Also, the composite z-score was -0.0512 in assay [18], 0.233 in [19] and -0.15 in assay [20]. The z-score is 0.443 (inactive) in assay [8]; 0.0303 (inactive) in assay [12]; -0.841 (inactive) in assay [13]; -0.131 (inactive) in [14]; 1.21 (inactive) in assay [16].
Regarding `C=CC[C@]1(C(=O)O)COC(c2ccc(OCCCO)cc2)=N1`, the composite z-score in assay [1] is -0.151; in [2] it was 0.273; in assay [3], -0.0538; in assay [4], -0.114; in assay [5] it was 0.675; in assay [6], 1.79. Further, the composite z-score in assay [7] is 1.07; in [9] it was 0.403; in assay [10], -0.249; in assay [11] it was 0.262; in assay [15], 3.36; in assay [17] it was -0.0784. For the same compound, the composite z-score was 0.253 in [18], 0.0614 in assay [19] and -0.0828 in assay [20]. Moreover, the z-score was 0.519 (inactive) in [8]; -0.396 (inactive) in assay [12]; -0.636 (inactive) in [13]; -0.581 (inactive) in [14]; -0.204 (inactive) in [16].
For the compound `COCCOC(=O)N1C(=O)[C@@]2(c3cc(C#CCCO)ccc31)[C@H](C(=O)Nc1nc3ccccc3s1)[C@H]1C(=O)O[C@H](c3ccccc3)[C@H](c3ccccc3)N1[C@@H]2c1ccccc1OCCO`, the composite z-score is -0.224 in [1]; 0.53 in assay [2]; 0.0293 in assay [3]; 0.802 in assay [4]; 1.29 in assay [5]; 0.95 in assay [6]. Besides, the composite z-score in assay [7] is 1.32; in [9] it was 0.745; in assay [10] it was 0.153; in assay [11], 1.54; in assay [15] it was 2.81; in assay [17], -0.116. Also, the composite z-score in [18] is 0.6; in [19], 1.09; in assay [20] it was -0.0828. The z-score in [8] is 1.23 (inactive); in [12] it was 2.53 (inactive); in assay [13], 1.7 (inactive); in assay [14] it was 3.64 (inactive); in assay [16], -0.0236 (inactive).
Regarding `COCCOC(=O)N1C(=O)[C@@]2(c3cc(C#Cc4ccc(OC)cc4)ccc31)[C@H](c1ccc(O)cc1)N1[C@H](c3ccccc3)[C@H](c3ccccc3)OC(=O)[C@H]1[C@@H]2C(=O)N1CCCCCCC1`, the composite z-score in [1] stood at 2.84; in assay [2], 0.746; in [3], 0.0177; in assay [4], 0.178; in assay [5] it was 0.679; in assay [6] it was 0.326. In addition, the composite z-score stood at 0.341 in [7]; 2.46 in assay [9]; 2.1 in assay [10]; 0.632 in assay [11]; 1.46 in [15]; 1.43 in [17]. In addition, the composite z-score in assay [18] came out at 0.332; in [19] it was 0.0324; in [20], 0.642. Besides, the z-score is 1.39 (inactive) in assay [8]; -0.158 (inactive) in [12]; -0.239 (inactive) in [13]; 1.47 (inactive) in assay [14]; -0.0793 (inactive) in [16].
As for `COc1ccc([Si](C)(C)[C@H]2[C@H](CCn3cc([C@H](O)c4ccccc4)nn3)O[C@@]3(C(=O)N(Cc4ccc(N5C(=O)c6cccc7cccc5c67)cc4)c4ccccc43)[C@@H]2C)cc1`, the composite z-score in [1] is 0.193; in assay [2] it was -0.241; in [3], -0.159; in assay [4] it was 0.595; in [5] it was -0.715; in [6], 0.45. For the same compound, the composite z-score is 1.1 in assay [7]; -0.403 in assay [9]; -0.0994 in [10]; 0.643 in assay [11]; 0.277 in assay [15]; -0.0674 in assay [17]. Moreover, the composite z-score in [18] was -0.162; in assay [19] it was -0.0817; in [20], -0.285. Further, the z-score in assay [8] was -3.35 (inactive); in [12] it was 0.642 (inactive); in assay [13] it was 1.17 (inactive); in [14], 2.55 (inactive); in assay [16] it was 0.021 (inactive).
In the case of `CCCCC(=C=CC[C@@H](O)c1ccccc1OCCO)C[C@@H](O)COCc1ccccc1`, the composite z-score in [1] is -0.0745; in assay [2], 0.0282; in assay [3] it was -0.101; in assay [4] it was -0.333; in [5], -0.768; in assay [6] it was 0.852. Further, the composite z-score is 0.115 in [7]; -0.462 in [9]; -0.201 in assay [10]; 1.13 in [11]; 1.91 in assay [15]; -0.166 in assay [17]. For the same compound, the composite z-score in assay [18] is 0.404; in [19] it was 0.185; in assay [20] it was -0.209. Further, the z-score in assay [8] is -2.9 (inactive); in assay [12], -1.69 (inactive); in assay [13], -2.1 (inactive); in assay [14], -1.26 (inactive); in assay [16], 1.31 (inactive).
For `COC(=O)[C@@]1(Cc2ccc(OC)cc2)[C@H]2c3cc(C(=O)N(C)C)n(Cc4ccc(Cl)c(C(F)(F)F)c4)c3C[C@H]2CN1C(=O)c1ccccc1`, the composite z-score stood at 1.33 in assay [1]; 0.218 in assay [2]; 0.262 in [3]; 0.473 in assay [4]; 1.47 in assay [5]; 1.39 in [6]. The composite z-score in assay [7] stood at 1.03; in assay [9], 1.73; in [10], 1.71; in assay [11], 0.295; in assay [15] it was 3.06; in [17], 0.539. In addition, the composite z-score was -0.0329 in [18], 1.02 in assay [19] and 0.35 in assay [20]. The z-score in assay [8] was 0.282 (inactive); in [12], 1.01 (inactive); in assay [13], 1.38 (inactive); in assay [14], 2.98 (inactive); in assay [16], -0.397 (inactive).
Turning to `O=C1O[C@H](c2ccccc2)[C@H](c2ccccc2)N2[C@H]1[C@@H](C(=O)N1CCN(c3ncccn3)CC1)[C@]1(C(=O)Nc3ccc(C#CC4(O)CCCCCC4)cc31)[C@H]2c1ccc(OCCO)cc1`, the composite z-score stood at 0.696 in assay [1]; 0.968 in [2]; 0.0583 in assay [3]; 1.2 in assay [4]; 1.52 in assay [5]; 2.25 in [6]. Besides, the composite z-score worked out at 1.22 in assay [7]; 2.45 in [9]; 0.334 in [10]; 1.53 in assay [11]; 3.79 in assay [15]; 1.19 in assay [17]. The composite z-score in assay [18] was found to be 1.68; in [19] it was 1.08; in assay [20] it was 0.471. Moreover, the z-score is 1.8 (inactive) in assay [8]; 2.89 (inactive) in assay [12]; 1.42 (inactive) in [13]; 5.4 (inactive) in assay [14]; -0.409 (inactive) in assay [16].
`C#CCN([C@@H](Cc1ccc(O)cc1)C(=O)OC)[C@@H](/C=C/C1CC1)[C@H](O)Cc1ccccc1`: the composite z-score in assay [1] is 0.164; in [2], -0.112; in [3], -0.0732; in [4], -0.37; in assay [5], -0.791; in [6], -0.737. Moreover, the composite z-score in [7] is 0.356; in [9] it was -0.09; in assay [10] it was -0.337; in assay [11] it was 0.0371; in assay [15], -0.0965; in assay [17] it was -0.241. The composite z-score in assay [18] is 0.0698; in assay [19], 0.337; in [20] it was -0.13. The z-score was -3.55 (inactive) in [8]; -0.686 (inactive) in assay [12]; -4.05 (inactive) in [13]; 0.417 (inactive) in assay [14]; -1.17 (inactive) in [16].

The values are drawn from PubChem BioAssay.
